DT40 TDP1 CPT – DT40-hTDP1 cell growth loss with CPT; chicken DT40 Tdp1-/-;hTDP1 cells + 20 nM CPT, ATP luminescence, 48 h; Potency, µM (titrated, usually from 46.2 µM), hits mostly inhibitors; actives 12% (n = 420,000); AID 686979; also: nearly all actives have a fitted effect of over 55% in size
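Chicken DT40 Tdp1-/- cells stably complemented with human TDP1 were seeded at 400 cells/well in medium containing 20 nM camptothecin, exposed to pin-transferred compounds, and grown at 37 °C for at least 48 hr. Viability was read as ATP luminescence.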
DT40 TDP1 no CPT – qHTS for Inhibitors of human tyrosyl-DNA phosphodiesterase 1 (TDP1): qHTS in cells in absence of CPT; AID 686978, 2013; Potency, µM (highest dose often 46.2 µM), usual class: inhibitors; actives 15% (n = 420,000); DT40 Tdp1-/- hTDP1 cells, no CPT, ATP luminescence, 48 h; also: nearly all actives have a fitted effect of over 55% in size
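Readout: luminescence from CellTiter-Glo after 30 min in the dark at RT. Cells: DT40 Tdp1-/- with stable hTDP1, 400/well. Exposure: compounds alone, ≥48 hr, 37 °C.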
IL-1B inflam inh – inhibitors of inflammasome signaling (IL-1 beta secretion). activity change, % at 57.5 µM. actives 4.7% (n = 360,000). THP-1 LPS/ATP IL-1B secretion, AlphaLISA, 16 h; stronger effect = lower value. AID 743279; in the data active = activity change below about -50%; inconclusive = mostly about -30% to -49%
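THP-1 cells pretreated 1 hr with compounds (up to 57.5 uM final), then stimulated with LPS (250 ng/mL final) plus ATP (1.25 mM final); secreted IL-1B measured by AlphaLISA after 16 hr, decreased signal indicating inhibition.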
ELG1 repair inh – ELG1-dependent DNA repair inhibition. HEK293T ELG1-luciferase reporter, luminescence, 16 h; DNA damage induced by 5-fluorouridine. Potency, µM (doses to about 46.1 µM), most hits filed as inhibitors. actives 2.3% (n = 330,000); also: nearly all actives have a fitted effect of over 55% in size
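Luminescence from the luciferase reporter, measured 30 min after ONE-Glo reagent at room temperature, was the read-out. Beforehand, 2,000 cells per well were exposed for 16 hr at 37 °C to 5-fluorouridine together with compound or vehicle.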
HT1080 IDH1KD tx – toxicity to HT-1080 IDH1 knockdown cells (counter line). HT-1080 IDH1 knockdown viability, ATP luminescence, 48 h. Potency, µM (highest dose often 46.1 µM), usual class: cytotoxic. actives 2% (n = 360,000). AID 686971
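% activity derives from luminescence (CellTiter-Glo), normalised to DMSO and no-cell wells. HT-1080-IDH1KD cells, 750/well, had 48 h compound exposure at 37 °C.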
HT1080-NT tox – kills 2HG-producing HT-1080-NT fibrosarcoma cells; HT-1080-NT fibrosarcoma viability, CellTiter-Glo ATP luminescence, 48 h; Potency, µM (doses to about 46.1 µM), actives largely listed as cytotoxic; actives 1.6% (n = 360,000);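 also: NT is the 2HG producing partner of a matched IDH1 knockdown line; nearly all actives have a fitted effect of over 55% in size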
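Viability by CellTiter-Glo luminescence after 48 h compound exposure at 37C of HT-1080-NT cells (750/well, RPMI, 5% FBS). % activity scaled between DMSO wells and medium-only wells, then curve-fitted and categorized by curve class.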
A number is an active result; 0 = inactive; ? = inconclusive; - = not tested or not shown; [ ] = dose if it differs, or a comment. Sampled rows, rich in hits. Any-hit rate of the full collection: about 19%. Unless noted, calls follow the shape of the dose curve; as a rule, active = well fitted curve in the direction sought with a large enough effect; inconclusive = small, poorly fitted or top-dose-only effect, or another doubt; inactive = no such curve, though single readings can be large; an effect the other way counts as inactive or inconclusive.

SMILES | DT40 TDP1 CPT | DT40 TDP1 no CPT | IL-1B inflam inh | ELG1 repair inh | HT1080 IDH1KD tx | HT1080-NT tox
COc1ccc(NC(=O)N2CCc3c(sc4c3CCCC4)C2c2ccccc2OC)cc1 (stereo unspecified) | 16µM | 13µM | - | - | - | -
CN(C)C(CNC(=O)C1CCN(S(=O)(=O)c2ccc(Cl)cc2)CC1)c1ccccc1 (stereo unspecified) | 0 | 0 | 0 | 0 | 0 | 0
CCOC(=O)c1c(C)oc2nc(C)nc(NCC3CCN(Cc4ccc(F)cc4)CC3)c12 | 0 | ? | - | - | - | -
CCCN(CC(=O)Nc1ccc(Cl)cc1Cl)C(=O)/C=C/c1cc(OC)ccc1OC | ? | 29µM | 0 | ? | 0 | 0
Cc1oc(-c2ccc(Cl)cc2)nc1CN1CCCC(C(=O)NCCc2ccc(Cl)cc2)C1 (stereo unspecified) | 7.3µM | 5.8µM | - | - | - | -
Cc1cccc(OCC(=O)NCc2cc(C)nc3ccccc23)c1 | ? | ? | 0 | 15µM | 0 | 0
O=C(NCC[C@@H]1CC[C@@H](NS(=O)(=O)c2ccccc2)[C@@H](CO)O1)c1cc(Cl)cc(Cl)c1 | ? | ? | 0 | - | 0 | 0
CCCc1c(-c2cccc(F)c2)ncn1Cc1ccccc1OC | 9.2µM | 8.2µM | 0 | - | ? | ?
O=C(O)CCC(=O)N1CCN(c2nc(-c3ccccc3)c3ccccc3n2)CC1 | 0 | 0 | 0 | 0 | 0 | 0
COc1ccccc1CNC(=O)C[C@@H]1C[C@H]2c3cc(NC(=O)c4ccc5c(c4)OCO5)ccc3O[C@H]2[C@@H](CO)O1 | ? | ? | 0 | - | 0 | 0
CC(C)CN1CC[C@@]2(CCCN(C(=O)c3ccco3)C2)C1 | 0 | 0 | - | - | - | -
CC(=O)Oc1cc(OC(C)=O)c2c(=O)cc(-c3ccc(OC(C)=O)c(OC(C)=O)c3)oc2c1 | ? | 27µM | - | - | - | -
C[C@@H](c1ccccc1)N1C[C@H](COCc2ccccc2)Oc2cc(N3CC[C@H](N(C)C)C3)ccc2S1(=O)=O | ? | ? | 0 | - | ? | ?
COc1ccc(Oc2ncc3nc(-c4ccc(F)cc4)c(=O)n(CCC#N)c3n2)cc1 | 0 | 0 | - | - | - | -
COCCCn1c(-c2ccc(Cl)cc2)n[nH]c1=S | 0 | 0 | 0 | 0 | 0 | 0
Cn1c(=O)c([N+](=O)[O-])c(NCCCn2ccnc2)c2ccccc21 | 0 | 0 | - | 0 | 0 | 0
CN(c1ccccc1)S(=O)(=O)c1ccc(NC(=O)CC(=O)c2ccccc2)cc1 | ? | 18µM | 0 | - | 0 | 0
O=C(/C=C/c1ccccc1[N+](=O)[O-])N1CCN(c2ccccc2F)CC1 | ? | 0 | 0 | 0 | 0 | 0
COc1ccccc1C(=O)Nc1c(C(=O)N2CCN(c3ccc(F)cc3)CC2)oc2ccccc12 | 0 | 0 | - | - | - | -
O=C(c1ccco1)N1CCN(CC(O)Cn2c3ccccc3c3ccccc32)CC1 (stereo unspecified) | 18µM | ? | 0 | ? | ? | 0
Cc1cc(NC(=O)NN2CCOCC2)nn1-c1c(Cl)cccc1Cl | 0 | 0 | 0 | 0 | 0 | 0
CCOc1ccc(OCC)c(NC(=O)CN2CCC(NC(=O)c3cccc(F)c3)CC2)c1 | 23µM | 16µM | 0 | 0 | 0 | 0
CC(=O)c1ccc(NC(=O)c2cc(-c3ccc(C)s3)nc3ccccc23)cc1 | 0 | 0 | - | - | - | -
CC1Cc2nc(SCC(=O)N3CCc4ccccc43)n(C)c(=O)c2S1 (stereo unspecified) | ? | 23µM | 0 | 0 | 0 | 0
O=C(NCc1cccc(Cl)c1)c1cc2ccc3cccnc3c2[nH]1 | 0 | 0 | - | - | - | -
SMILES | DT40 TDP1 CPT | DT40 TDP1 no CPT | IL-1B inflam inh | ELG1 repair inh | HT1080 IDH1KD tx | HT1080-NT tox
COc1ccc(NC(=O)N(C)C[C@H]2Oc3cc(Br)ccc3S(=O)(=O)N([C@H](C)CO)C[C@@H]2C)cc1 | ? | ? | 0 | - | 0 | 0
Cc1cccc2sc(NNC(=O)c3ccc(S(=O)(=O)N4CCc5ccccc5C4)cc3)nc12 | 2.6µM | 2.3µM | 0 | 0 | 16µM | ?
COc1ccc(Cl)cc1S(=O)(=O)N1CCN(C(=O)c2cc(-c3ccc(Br)cc3)n[nH]2)CC1 | 11.6µM | 9.2µM | - | - | - | -
COc1ccc(-c2nn(-c3ccccc3)cc2C=O)cc1[N+](=O)[O-] | 0 | 0 | -84 | ? | 0 | 0
CC(C)C(O)c1ccc2c(c1)CN(C(=O)c1ccccc1-n1cccn1)CCO2 (stereo unspecified) | 0 | 0 | - | - | - | -
CC(C)CCNC(=O)Nc1ccc2c(c1)N(C)C(=O)CS2 | 0 | ? | 0 | - | 0 | 0
CN(c1ccccc1)S(=O)(=O)c1ccc(NC(=S)NC(=O)c2ccccc2)cc1 | ? | 26µM | 0 | ? | 0[9.24 µM] | 0
Cc1c(Cl)cccc1NC(=O)CSc1nc(=O)n(Cc2cccnc2)c2c1CCC2 | 0 | 0 | - | - | - | -
Cc1ccc(S(=O)(=O)N(C)C[C@H]2Oc3cc(C#Cc4ccccc4)ccc3S(=O)(=O)N([C@H](C)CO)C[C@@H]2C)cc1 | 10.3µM | 9.2µM | 0 | - | 0 | 0
CCOc1ccc(S(=O)(=O)N2CCN(c3ccccc3F)CC2)c2cccnc12 | 21µM | 16µM | 0 | 0 | 0 | 0
O=C(CCC(=O)c1ccc(F)cc1)Nc1cc(Cl)cc(Cl)c1 | 0 | 0 | 0 | 0 | 0 | 0
COc1ccc(-c2nc(C#N)c(N3CCC(C(N)=O)CC3)o2)cc1 | 0 | 0 | 0 | 0 | 0 | 0
COc1ccc(C(=O)OCC(=O)NCCc2ccc(F)cc2)cc1S(=O)(=O)N1CCOCC1 | 0 | 0 | 0 | ? | 0 | 0
CCOc1ccccc1CNC(=O)CN1C(=O)C2CCCCN2c2ccc(C(=O)N(C)C)cc21 (stereo unspecified) | 0 | ? | - | - | - | -
CC(C)c1ccc(S(=O)(=O)N2CCN(C(C)C(=O)Nc3ccccc3-c3ccccc3)CC2)cc1 (stereo unspecified) | 18µM | ? | 0 | 0 | 0 | 0
Cc1cc(C)nc(NC(N)=NCCc2ccccc2)n1 | 2.6µM | 2.9µM | -95 | - | 23µM | 10µM
Cn1c(SCC(=O)NCc2cccs2)nnc1-c1ccc(O)cc1 | 0 | 0 | 0 | 0 | 0 | 0
Cn1c(=O)c(-c2cc(F)cc(F)c2)nc2cnc(Oc3ccccc3)nc21 | 0 | ? | - | - | - | -
CCOc1ccccc1NC(=O)CN1C(=O)C(=O)c2ccccc21 | 5.8µM | 4.11µM | - | - | - | -
O=C1N(Cc2ccccc2)c2ccc(Br)cc2[C@]12C[C@H](O)CO2 | 0 | ? | 0 | - | 0 | 0
COC(=O)c1cc(=O)c2c(C)nc(C(Cl)(Cl)Cl)nc2[nH]1 | 0 | 0 | 0 | 0 | 0 | 0
O=C(N[C@H]1C/C=C\C[C@@H](CC(=O)N(CCO)Cc2ccccc2)C(=O)NC[C@H](c2ccccc2)OC1=O)OCC1c2ccccc2-c2ccccc21 | 3.7µM | 4.1µM | 0 | ? | ? | 23µM
